Assay [1] deals with Glucocorticoid receptor (Homo sapiens) (UniProt P04150). The assay can be described thus: qHTS assay for small molecule antagonists of glucocorticoid receptor signaling (AID 588533; active = well fitted inhibition curve with a large enough effect in the signal ratio, with a control signal flat, not every such curve was filed as active; the % refers to the signal ratio;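 note: cells stimulated with 2 nM dexamethasone as agonist; % is set by controls: 0 for no effect and ±100 for the full control effect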). The method, boiled down:
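Antagonist-mode qHTS: compound titrations added to GRE-bla HeLa cells, then dexamethasone 2 nM final; 18 h, 37 C. CCF4 FRET fluorescence normalized to dexamethasone and DMSO; IC50 from Hill fit.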
For orientation: In qHTS, concentration-response curves come from the screen itself.

The nature of assay [2]: qHTS assay for small molecule antagonists of peroxisome proliferator-activated receptor delta signaling (AID 588535; active = well fitted inhibition curve with a large enough effect in the signal ratio, with a control signal flat, not every such curve was filed as active; the % refers to the signal ratio;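 for max response: cells co-treated with a PPAR-delta agonist as stimulator during compound exposure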). The conditions noted are these: HEK293T PPARd-UAS-bla, beta-lactamase FRET ratio, 18 h; 460 nm channel. The method, boiled down: (§1)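 Titrations were run on PPAR-delta-UAS-bla HEK293T cells in charcoal/dextran-stripped serum, incubated 18 h at 37 C. CCF4 fluorescence (460/530 nm) after 2 h RT; Hill equation yields IC50 and maximal response.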

In assay [3] the target is Peroxisome proliferator-activated receptor delta (Homo sapiens) (UniProt Q03181). The description is as above. An outline of the steps: as §1
For assay [4], the target named is Peroxisome proliferator-activated receptor gamma (Homo sapiens) (UniProt P37231). The assay can be described thus: qHTS assay for small molecule agonists of peroxisome proliferator-activated receptor gamma signaling (AID 588536; active = well fitted curve in the direction sought with a large enough effect in the signal ratio, with a control signal flat, not every such curve was filed as active; the % refers to the signal ratio;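 note: 0% = DMSO basal wells and 100% = rosiglitazone at 2 µM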). An outline of the steps: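 This is an agonist-mode beta-lactamase reporter assay in HEK293 PPAR-gamma-UAS-bla cells with 1% charcoal/dextran FBS. Compound titrations ran 16 h at 37 C before CCF4 detection. EC50 and efficacy are Hill fits scaled to 2 uM rosiglitazone (100%) and DMSO basal.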

The target in assay [5] is Vitamin D3 receptor (Homo sapiens) (UniProt P11473). Nature of the assay: qHTS assay for small molecule agonists of vitamin D receptor signaling (AID 588543).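 Note: 0% = DMSO basal and 100% = reference agonist control.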 An outline of the steps:
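Measured: β-lactamase reporter activity (CCF4, 405 nm excitation, 460/530 nm emission) in HEK293T VDR-UAS-bla cells after 16 h compound exposure at 37 °C. Normalization against 50 nM 1α,25-dihydroxyvitamin D3 and DMSO; Hill-fit EC50.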

In assay [6] the target is Thyroid hormone receptor beta (Homo sapiens) (UniProt P10828). The assay can be described thus: qHTS assay for small molecule agonists of thyroid hormone receptor beta signaling (AID 588545).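 Note: 0% = DMSO only and 100% = 10 nM T3.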 The method, boiled down: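 Stimulation of a TR-driven beta-lactamase reporter was quantified in GripTite HEK 293 cells. Compound series ran for 18 hrs; curves were normalized to T3 and DMSO controls and fitted to yield EC50.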

Assay [7] can be described thus: qHTS assay for small molecule antagonists of retinoid X receptor alpha signaling (AID 588546; active = well fitted inhibition curve with a large enough effect in the signal ratio, with a control signal flat, not every such curve was filed as active; the % refers to the signal ratio;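 note: cells stimulated with 9-cis-retinoic acid as agonist; % is set by controls: 0 for no effect and ±100 for the full control effect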). The conditions noted are these: HEK293T RXRa-UAS-bla, beta-lactamase ratio, antagonist mode; measured here: W530 green channel, cytotoxicity proxy. The method, boiled down: (§2)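 Beta-lactamase reporter inhibition, read as CCF4 fluorescence ratio (ex 405, em 460/530 nm) after 2 h at RT. HEK293T UAS-bla cells, 2500/well, were stimulated with 9-cis-RA at 500 or 100 nM final alongside test compound for 18 h at 37 C.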

For assay [8], the target named is Retinoic acid receptor RXR-alpha (Homo sapiens) (UniProt P19793). The description is as above. The conditions noted are these: HEK293T RXRa-UAS-bla, beta-lactamase ratio, antagonist mode. An outline of the steps: as §2
Assay [9] deals with Thyroid hormone receptor beta (Homo sapiens) (UniProt P10828). The assay can be described thus: qHTS assay for small molecule antagonists of thyroid hormone receptor beta signaling (AID 588547; active = well fitted inhibition curve with a large enough effect in the signal ratio, with a control signal flat, not every such curve was filed as active; the % refers to the signal ratio;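 note: cells stimulated with 0.4 nM T3 agonist during compound exposure; series mostly up to about 77 µM; % is set by controls: 0 for no effect and ±100 for the full control effect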). Particulars: TR-UAS-bla HEK293, beta-lactamase ratio, antagonist mode, 18 h. The method, boiled down: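 Inhibition of T3-driven (0.4nM final) beta-lactamase reporter activity was measured over 0.59 nM to 92 uM compound after 18 h at 37 C. The cells were GripTite HEK293 TR-UAS-bla in charcoal/dextran-stripped serum, with CCF4 ratio read-out and IC50 from Hill fits.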

Assay [10] is described as follows: qHTS assay for small molecule activators of the p53 signaling pathway (AID 651743; active = well fitted activation curve with a large enough effect in the signal ratio, not every such curve was filed as active; the % refers to the signal ratio; note: series mostly up to about 92 µM; % of control where 0% means no effect). The conditions noted are these: HCT-116 p53RE-bla, beta-lactamase FRET ratio, 16 h; activation: stronger effect = higher value. The method, boiled down: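 After 16 hours compound treatment at 37 C, HCT-116 cells stably expressing p53RE-driven beta-lactamase were loaded with LiveBLAzer B/G FRET substrate for 2 hours at room temperature. Fluorescence intensity served as the p53 activation read-out.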

Assay [11] in a line: qHTS assay for small molecule activators of the nuclear factor-kappa B (NF-kB) signaling pathway (AID 651749; active = well fitted activation curve with a large enough effect in the signal ratio; the % refers to the signal ratio; note: series mostly up to about 77 µM; % of control where 0% means no effect). Particulars: NF-kB-bla ME-180 cells, beta-lactamase FRET ratio, 16 h; activation: stronger effect = higher value. The method, boiled down: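 Activation measured after 16 hr compound treatment at 37C, 5% CO2, of 2,000 ME-180 cells/well stably expressing an NF-kB response element–driven beta-lactamase reporter, via FRET-disruption fluorescence.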

The nature of assay [12]: qHTS assay for environmental chemicals that activate the Aryl hydrocarbon Receptor (AhR) signaling pathway (AID 651777; active = well fitted curve in the direction sought with a large enough effect; an effect the other way counts as inactive or inconclusive; note: % of control where 0% means no effect; nearly all actives have a fitted effect of over 15% in size). The conditions noted are these: 1A2-DRE human hepatoma cells, luciferase, 24 h; activation: stronger effect = higher value. An outline of the steps: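 Quantitative HTS in stably transfected human liver-derived cells whose luciferase gene sits downstream of the CYP1A2 promoter and dioxin response element. After 24 hr exposure at 37 C, One-Glo luminescence was measured.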

Assay [13] concerns the target Peroxisome proliferator-activated receptor alpha (Homo sapiens) (UniProt Q07869). Nature of the assay: qHTS assay for small molecule agonists of the peroxisome proliferator-activated receptor alpha (PPARalpha) signaling pathway (AID 651778; active = well fitted curve in the direction sought with a large enough effect; an effect the other way counts as inactive or inconclusive; note: % of control where 0% means no effect). Particulars: PathHunter PPARalpha complementation, chemiluminescence, 6 h; max response: stronger effect = higher value. An outline of the steps:
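Chemiluminescence from complemented enzyme reported PPARalpha activation in cells after 6 hr of compound treatment at 37 C. The detection reagent was incubated for 60 min at room temperature, and compounds were scored as agonists.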

A short description of assay [14]: qHTS assay for small molecule agonists of the antioxidant response element (ARE) signaling pathway measured by Nrf2-dependant transcriptional activity (AID 720636; active = well fitted curve in the direction sought with a large enough effect in the repeat runs; an effect the other way counts as inactive or inconclusive; note: % of control where 0% means no effect). The method, boiled down: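 Quantitative HTS format in HepG2 cells stably expressing an ARE-luciferase reporter; 16 hr compound treatment at 37 C, luciferase signal detected with ONE-Glo.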
Assay [15] can be described thus: qHTS assay for small molecule agonists of the antioxidant response element (ARE) signaling pathway measured by Nrf2-dependant transcriptional activity - cell viability counter screen (AID 720653; active = well fitted curve in the direction sought with a large enough effect in the repeat runs; an effect the other way counts as inactive or inconclusive; note: % is set by controls: 0 for no effect and ±100 for the full control effect). The conditions noted are these: ARE-bla HepG2 viability, CellTiter-Glo ATP luminescence, 16 h; max response: stronger effect = lower value. An outline of the steps: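 Cytotoxicity counter screen: intracellular ATP quantified by CellTiter-Glo luminescence in the same ARE-bla HepG2 plates, after 16 h compound exposure and a 2 h beta-lactamase substrate step.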

The nature of assay [16]: qHTS assay for cell viability of HEK293 cells (AID 743288; active = well fitted curve in the direction sought with a large enough effect; an effect the other way counts as inactive or inconclusive; note: % is set by controls: 0 for no effect and ±100 for the full control effect; nearly all actives have a fitted effect of over 50% in size). Particulars: ATP luminescence (CellTiter-Glo), 18 h; max response: stronger effect = lower value. The method, boiled down:
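HEK293, 18 h, 37 C, ATP luminescence. Cells at 2,000/well were allowed at least 5 h to settle before dosing; CellTiter-Glo developed 30 min at RT.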

Assay [17] in a line: qHTS assay for cell viability of the p53RE-bla HCT-116 cell line (AID 743292; active = well fitted curve in the direction sought with a large enough effect; an effect the other way counts as inactive or inconclusive; note: % is set by controls: 0 for no effect and ±100 for the full control effect; nearly all actives have a fitted effect of over 55% in size). An outline of the steps:
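Viability of compound-treated p53RE-bla HCT-116 cells is taken from ATP-dependent luciferase luminescence. Treatment lasts 16 h at 37 C after a 5 h settling period; detection follows 30 min at room temperature.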

Assay [18] concerns the target Peroxisome proliferator-activated receptor delta (Homo sapiens) (UniProt Q03181). Nature of the assay: qHTS assay for small molecule agonists of peroxisome proliferator-activated receptor delta signaling (AID 588534).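 Note: 0% = DMSO basal wells and 100% = positive control agonist at 10 µM.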 An outline of the steps:
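Agonist-mode beta-lactamase reporter readout (CCF4 dye, 2 h at RT) after 18 h at 37 °C exposure to a titration; Hill-equation fitting gave EC50 and maximal response.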

For assay [19], the target named is Peroxisome proliferator-activated receptor gamma (Homo sapiens) (UniProt P37231). Nature of the assay: qHTS assay for small molecule antagonists of peroxisome proliferator-activated receptor gamma signaling (AID 588537; active = well fitted inhibition curve with a large enough effect in the signal ratio, with a control signal flat, not every such curve was filed as active; the % refers to the signal ratio;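 note: reporter cells co-stimulated with 50 nM rosiglitazone agonist during compound treatment; % of control where 0% means no effect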). The method, boiled down: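 Antagonist-mode β-lactamase reporter screen run as a titration series. HEK293 PPARγ-UAS-bla cells are stimulated with rosiglitazone (50 nM final) for 16 h, then CCF4 is read at 460/530 nm. Data are scaled between DMSO and rosiglitazone and fitted to the Hill equation.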

Assay [20] can be described thus: qHTS assay for small molecule agonists of retinoid X receptor alpha signaling (AID 588544).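 For activation: 0% = DMSO basal wells and 100% = reference agonist.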 The conditions noted are these: HEK293T RXRa-UAS-bla, beta-lactamase reporter, 18 h; 530 nm emission.
The target in assay [21] is Retinoic acid receptor RXR-alpha (Homo sapiens) (UniProt P19793). Described as above.
Assay [22] has as its target Nuclear receptor subfamily 1 group I member 2 (Rattus norvegicus) (UniProt Q9R1A7). The assay can be described thus: qHTS assay for small molecule activators of the rat pregnane X receptor (rPXR) signaling pathway (AID 651751; call rule not given here; note: 0% is about no effect). The conditions noted are these: rPXR reporter cells, luciferase (One-Glo), 24 h.
The target in assay [23] is Glucocorticoid receptor (Homo sapiens) (UniProt P04150). Nature of the assay: qHTS assay for small molecule agonists of glucocorticoid receptor signaling (AID 588532; active = well fitted curve in the direction sought with a large enough effect in the signal ratio, with a control signal flat; the % refers to the signal ratio;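 note: 100% = dexamethasone at 0.1 µM and 0% = DMSO only wells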). Particulars: HeLa MMTV-bla, beta-lactamase ratio, agonist, 18 h; activation: stronger effect = higher value, percent of dexamethasone control, DMSO zero. The method, boiled down: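 Quantitative HTS using CellSensor MMTV-bla HeLa cells in charcoal/dextran-treated serum; compounds tested up to 92 uM. After 18 h at 37 C, CCF4 dye reported reporter induction.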

Assay [24] has as its target Vitamin D3 receptor (Homo sapiens) (UniProt P11473). The assay can be described thus: qHTS assay for small molecule antagonists of vitamin D receptor signaling (AID 588541). An outline of the steps:
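Antagonist-mode beta-lactamase reporter assay: HEK293T VDR-UAS-bla cells were exposed to titrated compound alongside 1-alpha,25-dihydroxyvitamin D3 at 3 nM final for 16 h. Values were normalized to the 50 nM agonist control and DMSO basal, with IC50 and efficacy from Hill equation fits.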

Inconclusive results are not listed. Active and inactive are the calls of the source. Unless noted, calls come from the whole dose curve.

Sequence of Thyroid hormone receptor beta (Homo sapiens) (P10828 whole entry, looked up): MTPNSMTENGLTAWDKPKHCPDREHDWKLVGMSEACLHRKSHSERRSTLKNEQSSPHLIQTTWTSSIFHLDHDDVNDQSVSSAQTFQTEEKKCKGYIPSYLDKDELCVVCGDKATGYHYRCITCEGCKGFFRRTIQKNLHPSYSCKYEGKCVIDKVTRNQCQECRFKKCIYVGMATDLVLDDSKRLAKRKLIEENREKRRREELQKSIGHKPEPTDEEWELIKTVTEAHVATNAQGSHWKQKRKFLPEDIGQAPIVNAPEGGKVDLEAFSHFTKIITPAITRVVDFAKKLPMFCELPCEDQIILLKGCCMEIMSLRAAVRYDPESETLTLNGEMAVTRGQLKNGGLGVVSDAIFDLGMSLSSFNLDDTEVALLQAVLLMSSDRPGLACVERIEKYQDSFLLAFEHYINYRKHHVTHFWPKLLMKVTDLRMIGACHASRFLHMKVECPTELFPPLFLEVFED
Sequence of Glucocorticoid receptor (Homo sapiens) (P04150 whole entry, looked up): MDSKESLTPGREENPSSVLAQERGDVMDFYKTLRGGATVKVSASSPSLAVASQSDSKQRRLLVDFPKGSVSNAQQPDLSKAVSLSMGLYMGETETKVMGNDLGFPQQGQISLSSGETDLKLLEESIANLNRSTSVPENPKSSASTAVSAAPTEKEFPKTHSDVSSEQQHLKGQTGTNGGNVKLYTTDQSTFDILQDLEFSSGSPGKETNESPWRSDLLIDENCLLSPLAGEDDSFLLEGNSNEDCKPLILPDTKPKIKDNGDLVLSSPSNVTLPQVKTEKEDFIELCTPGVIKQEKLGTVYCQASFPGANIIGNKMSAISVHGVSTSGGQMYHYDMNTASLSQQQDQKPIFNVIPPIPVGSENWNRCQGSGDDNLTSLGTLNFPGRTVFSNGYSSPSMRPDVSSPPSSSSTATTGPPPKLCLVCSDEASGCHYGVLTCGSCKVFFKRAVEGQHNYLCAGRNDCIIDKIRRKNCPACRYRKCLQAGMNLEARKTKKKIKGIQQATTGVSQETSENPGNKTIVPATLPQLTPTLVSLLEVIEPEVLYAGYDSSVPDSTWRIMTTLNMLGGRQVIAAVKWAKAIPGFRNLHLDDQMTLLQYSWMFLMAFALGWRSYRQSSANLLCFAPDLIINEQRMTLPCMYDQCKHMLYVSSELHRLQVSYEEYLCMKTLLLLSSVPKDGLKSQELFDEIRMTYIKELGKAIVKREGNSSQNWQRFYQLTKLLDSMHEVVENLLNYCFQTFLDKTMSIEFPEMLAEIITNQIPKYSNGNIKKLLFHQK
Sequence of Peroxisome proliferator-activated receptor gamma (Homo sapiens) (P37231 whole entry, looked up): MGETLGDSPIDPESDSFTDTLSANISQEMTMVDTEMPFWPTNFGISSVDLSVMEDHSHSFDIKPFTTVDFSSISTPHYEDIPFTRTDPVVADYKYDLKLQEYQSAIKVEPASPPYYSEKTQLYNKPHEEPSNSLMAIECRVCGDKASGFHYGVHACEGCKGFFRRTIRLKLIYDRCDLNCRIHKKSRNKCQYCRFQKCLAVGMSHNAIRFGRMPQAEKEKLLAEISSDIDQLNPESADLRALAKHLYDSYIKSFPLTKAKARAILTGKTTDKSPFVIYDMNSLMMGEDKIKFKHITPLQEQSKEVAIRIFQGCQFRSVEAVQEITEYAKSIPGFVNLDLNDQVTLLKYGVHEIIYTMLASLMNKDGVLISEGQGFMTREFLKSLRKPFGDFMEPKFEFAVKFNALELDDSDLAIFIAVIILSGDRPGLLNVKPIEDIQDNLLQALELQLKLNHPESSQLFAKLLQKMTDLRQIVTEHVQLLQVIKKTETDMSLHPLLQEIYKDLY
Sequence of Retinoic acid receptor RXR-alpha (Homo sapiens) (P19793 whole entry, looked up): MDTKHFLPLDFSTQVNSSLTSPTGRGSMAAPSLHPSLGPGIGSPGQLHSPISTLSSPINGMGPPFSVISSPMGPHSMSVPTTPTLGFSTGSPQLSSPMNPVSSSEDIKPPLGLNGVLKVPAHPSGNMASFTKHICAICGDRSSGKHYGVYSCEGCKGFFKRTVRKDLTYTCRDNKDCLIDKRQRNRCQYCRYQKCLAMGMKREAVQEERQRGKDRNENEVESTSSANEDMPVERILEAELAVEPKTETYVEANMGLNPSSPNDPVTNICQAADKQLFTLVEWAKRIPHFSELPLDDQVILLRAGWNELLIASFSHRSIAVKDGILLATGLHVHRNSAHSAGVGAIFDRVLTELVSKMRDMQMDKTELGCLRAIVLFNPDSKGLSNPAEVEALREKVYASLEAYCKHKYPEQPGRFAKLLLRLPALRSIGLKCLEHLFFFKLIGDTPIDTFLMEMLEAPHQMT
Sequence of Peroxisome proliferator-activated receptor delta (Homo sapiens) (Q03181 whole entry, looked up): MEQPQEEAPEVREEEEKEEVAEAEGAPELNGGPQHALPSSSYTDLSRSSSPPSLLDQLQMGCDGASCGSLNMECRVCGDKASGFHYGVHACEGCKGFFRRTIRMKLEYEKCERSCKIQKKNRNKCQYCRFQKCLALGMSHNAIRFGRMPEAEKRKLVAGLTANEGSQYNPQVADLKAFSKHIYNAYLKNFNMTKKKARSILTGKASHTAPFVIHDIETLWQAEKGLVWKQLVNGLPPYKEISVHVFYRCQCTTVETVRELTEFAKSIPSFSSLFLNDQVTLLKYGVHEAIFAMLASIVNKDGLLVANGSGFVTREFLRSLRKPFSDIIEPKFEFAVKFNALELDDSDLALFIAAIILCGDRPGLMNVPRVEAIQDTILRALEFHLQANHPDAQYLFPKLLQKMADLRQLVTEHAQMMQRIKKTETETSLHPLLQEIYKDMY
Sequence of Vitamin D3 receptor (Homo sapiens) (P11473 whole entry, looked up): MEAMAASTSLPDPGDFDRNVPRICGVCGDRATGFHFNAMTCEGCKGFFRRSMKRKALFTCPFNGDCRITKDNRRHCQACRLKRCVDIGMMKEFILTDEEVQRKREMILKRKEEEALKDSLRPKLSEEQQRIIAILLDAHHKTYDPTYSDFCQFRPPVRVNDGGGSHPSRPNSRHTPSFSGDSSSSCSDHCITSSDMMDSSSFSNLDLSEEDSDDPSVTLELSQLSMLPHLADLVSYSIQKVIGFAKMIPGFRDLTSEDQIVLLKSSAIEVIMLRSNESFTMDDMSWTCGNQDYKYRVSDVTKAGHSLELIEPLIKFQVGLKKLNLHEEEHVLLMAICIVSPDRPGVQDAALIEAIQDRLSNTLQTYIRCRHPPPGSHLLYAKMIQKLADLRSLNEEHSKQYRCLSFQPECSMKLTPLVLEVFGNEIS
Sequence of Peroxisome proliferator-activated receptor alpha (Homo sapiens) (Q07869 whole entry, looked up): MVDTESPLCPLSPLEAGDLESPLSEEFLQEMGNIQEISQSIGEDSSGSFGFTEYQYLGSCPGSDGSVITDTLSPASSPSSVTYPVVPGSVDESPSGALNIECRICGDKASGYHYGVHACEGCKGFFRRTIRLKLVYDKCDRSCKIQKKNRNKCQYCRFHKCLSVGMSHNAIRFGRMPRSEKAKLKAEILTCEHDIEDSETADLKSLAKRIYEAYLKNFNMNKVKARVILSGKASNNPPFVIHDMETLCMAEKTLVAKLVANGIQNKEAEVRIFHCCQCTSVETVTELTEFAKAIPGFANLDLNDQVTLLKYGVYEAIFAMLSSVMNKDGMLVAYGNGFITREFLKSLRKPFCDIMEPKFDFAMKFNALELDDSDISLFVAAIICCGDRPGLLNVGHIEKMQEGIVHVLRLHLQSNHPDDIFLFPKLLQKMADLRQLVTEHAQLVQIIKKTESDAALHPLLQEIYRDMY
Sequence of Nuclear receptor subfamily 1 group I member 2 (Rattus norvegicus) (Q9R1A7 whole entry, looked up): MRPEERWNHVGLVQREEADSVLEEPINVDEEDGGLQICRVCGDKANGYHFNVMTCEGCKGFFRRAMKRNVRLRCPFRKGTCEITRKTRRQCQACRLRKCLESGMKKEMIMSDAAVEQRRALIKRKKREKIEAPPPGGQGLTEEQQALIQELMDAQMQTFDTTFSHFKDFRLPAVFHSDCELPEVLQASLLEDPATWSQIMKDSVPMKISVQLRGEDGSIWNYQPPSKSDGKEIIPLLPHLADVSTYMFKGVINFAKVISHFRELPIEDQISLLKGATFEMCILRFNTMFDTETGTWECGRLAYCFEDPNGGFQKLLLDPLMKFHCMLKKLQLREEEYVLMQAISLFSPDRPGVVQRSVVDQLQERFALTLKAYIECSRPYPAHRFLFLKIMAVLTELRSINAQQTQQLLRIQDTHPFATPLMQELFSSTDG

As to `O=P(Oc1ccccc1)(Oc1ccccc1)Oc1ccccc1`, the Potency entry in assay [1], in assay [3], in assay [4], in [6], in [14] and in assay [17] was “inactive” in each case. Besides, the max response in [2] is 29%; in assay [7] it was 0.157%; in [8] it was -15.3% (inactive); in [13] it was -0.776% (inactive); in assay [15] it was -2.38% (inactive); in assay [16] it was -15.7% (inactive). For the same compound, the compound was called inactive in [5]. Besides, the activity change % (negative = inhibition) in assay [9] is -5.53% (inactive). The activation is -5.18% (inactive) in assay [10], -2% (inactive) in assay [11] and 2.98% (inactive) in [12].
On to `CC1=CC2C3CC(C=C3C)C2C1` (stereo not given), for which, in assay [18], the compound was classed as inactive.
`CCNc1nc(Cl)nc(NC(C)(C)C#N)n1`: the Potency entry in assay [1], in [3], in assay [4], in assay [19], in assay [21] and in assay [6] was “inactive” each time. In addition, in [17], the Potency entry was “inactive”. The call in [18] was inactive. Besides, the max response in assay [2] was 32.2%; in assay [20] it was -4.23%; in assay [7] it was 0.495%; in [8], -7.14% (inactive); in assay [13], 0.299% (inactive); in assay [15] it was -18.8% (inactive). Moreover, the max response in assay [22] is -0.0883% (inactive). Also, the activity change % (negative = inhibition) in assay [9] is -10.7% (inactive). In addition, the figures for the activation in assay [10] and in assay [12] were -4.15% (inactive) and 1.84% (inactive), respectively.
Consider `CCCC=O`, for which, in assay [18], the outcome was inactive.
On to `S=C([S-])NCCNC(=S)[S-].S=C([S-])NCCNC(=S)[S-].[Mn+2].[Zn+2]`, for which the activation in [23] was 13.6% (inactive). Besides, in assay [24], the Potency result was “inactive”.
Take `CC(=O)Nc1cccc(C)c1`: the outcome in [18] was inactive.
